HPGD inh: qHTS Assay for Inhibitors of HPGD (15-Hydroxyprostaglandin Dehydrogenase); 15-hydroxyprostaglandin dehydrogenase [NAD(+)] (Homo sapiens), P15428; purified HPGD, NADH fluorescence kinetic, PGE2 substrate; Potency, µM, actives largely listed as inhibitors; 4.3% of 150,000 active
Target sequence (P15428 whole entry, looked up): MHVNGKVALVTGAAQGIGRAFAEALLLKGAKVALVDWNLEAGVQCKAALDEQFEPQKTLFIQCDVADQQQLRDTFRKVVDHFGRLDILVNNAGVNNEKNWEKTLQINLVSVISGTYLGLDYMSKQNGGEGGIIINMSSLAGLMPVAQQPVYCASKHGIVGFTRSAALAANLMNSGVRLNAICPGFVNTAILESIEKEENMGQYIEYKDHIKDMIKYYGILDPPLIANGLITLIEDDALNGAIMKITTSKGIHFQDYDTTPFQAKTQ
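20 nM HPGD preincubated 15 min at room temperature with compound in 50 mM Tris-HCl pH 8, 0.01% Tween 20. Started with 1 mM NAD+ and 30 uM prostaglandin E2; NADH fluorescence (360/450 nm) read 5 times over 30-s intervals, last minus first.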
ALDH1A1 inh: qHTS Assay for Inhibitors of Aldehyde Dehydrogenase 1 (ALDH1A1); AID 1030, 2008; 7.3% of 220,000 active; Potency, µM (top dose mostly 75.3 µM), actives largely listed as inhibitors; Purified ALDH1A1, NADH fluorescence, propionaldehyde substrate; Aldehyde dehydrogenase 1A1 (Homo sapiens), P00352
IMPase inh: qHTS Assay for Identifying the Cell-Membrane Permeable IMPase Inhibitors; 120,000 tested, under 10 active; AID 901, 2007; inhibition (IP1 accumulation), % at 46.1 µM; Inositol monophosphatase 1 (Rattus norvegicus), P97697; CHO-M1 cells, IP1 accumulation, HTRF TR-FRET ratio; active means well fitted curve in the direction sought with a large enough effect in the signal ratio, not every such curve was filed as active; inconclusive means small, poorly fitted or top-dose-only effect, or a change in a side signal; inactive means no such curve, though single readings can be large or run the other way; the % refers to the signal ratio;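 further: cells stimulated with carbachol in lithium chloride buffer; higher means more IMPase inhibition seen as more IP1 and lower FRET ratio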
Target sequence (P97697 whole entry, looked up): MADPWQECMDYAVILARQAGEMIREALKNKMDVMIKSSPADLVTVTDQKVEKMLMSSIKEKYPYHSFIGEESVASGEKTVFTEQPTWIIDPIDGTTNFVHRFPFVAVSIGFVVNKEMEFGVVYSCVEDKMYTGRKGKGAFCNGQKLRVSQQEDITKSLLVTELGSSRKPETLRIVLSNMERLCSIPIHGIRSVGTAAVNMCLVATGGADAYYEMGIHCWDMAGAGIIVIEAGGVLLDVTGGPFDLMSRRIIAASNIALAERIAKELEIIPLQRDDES
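CHO-M1 cells (CHO stably expressing M1 receptor), compound up to 46 uM final, stimulated with carbachol (50 uM as added) in buffer with 50mM LiCl, pH 7.4, 30 min at 37C. Cytosolic IP1 read by TR-FRET; AC50 from Hill fits.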
A number is an active result; - = inactive; ? = inconclusive; . = not tested or not shown; [ ] = another dose, or the depositor's remark. Rows were chosen to be rich in hits. Some 9% of all compounds tested hit in one or more screens of this group. Unless noted, the call rests on the fitted dose curve; in most records, active means well fitted inhibition curve with a large enough effect (not every such curve was filed as active); inconclusive means small, poorly fitted or top-dose-only effect, or another doubt; inactive means no such curve, though single readings can be large or run the other way.

SMILES	HPGD inh	ALDH1A1 inh	IMPase inh
C[C@H](NS(=O)(=O)c1ccccc1)C(=O)OCC(=O)NC(=O)Nc1ccc2c(c1)OCCO2	-	14µM	.
CC1CCCN(C(=O)Cc2ccc(F)cc2)C1 (stereo not given)	-	?	-
Cc1ccccc1C(=O)NC(=S)NCc1cccnc1	.	-	.
CC(C)(C)C(=O)Nc1sc2c(c1C#N)CCC2	.	-	.
COC(=O)CSC1=C(C#N)C(c2ccc(Cl)cc2)C(C(=O)OC)C(=O)N1 (stereo not given)	.	-	-
Cc1ccc(S(=O)(=O)NCCC(=O)OCn2nnc3ccccc3c2=O)cc1	-	28.2µM	-
COc1ccc(-n2nc(C(=O)NCC(=O)NCC3COc4ccccc4O3)c3ccccc3c2=O)c(OC)c1 (stereo not given)	.	-	.
CN(C)C/C(Cl)=C(\Cl)c1ccccc1	-	7.1µM	-
C/C(O)=C1\C(=O)[C@@H]2[C@H]3c4c[nH]c5cccc(c45)C[C@H]3C(C)(C)N2C1=O	.	-	.
Cc1coc(C)c1C(=O)CC1(O)C(=O)Nc2cc(Cl)cc(Cl)c21 (stereo not given)	-	3.2µM	-
O=C(c1csnn1)N1CCC[C@@]2(CCN(C(c3ccccc3)c3ccccc3)C2)C1	-	-	.
C=CCOc1cccc(C2C(C(=O)c3ccco3)=C(O)C(=O)N2CCN2CCOCC2)c1 (stereo not given)	-	25µM	-
COc1ccccc1-n1cnnc1SCC(=O)c1ccc[nH]1	-	?	-
Nc1cc2c(cc1C(=O)c1cccc(Br)c1)OCCO2	.	-	.
CC(C)(C)OC(=O)NCCc1nnc(SCC(=O)c2ccc(Cl)cc2)o1	-	12.6µM	-
CCOC(=O)Cn1c(=O)oc2cc(S(=O)(=O)Nc3ccc(N(CC)CC)cc3C)ccc21	28µM	?	-
COC(=O)c1sc(N2C(=O)c3oc4ccccc4c(=O)c3C2c2cccs2)nc1C (stereo not given)	-	-	-
O=C1C=C(N2CCN(c3ccccn3)CC2)C(=O)c2c(O)ccc(O)c21	-	-[13.5 µM]	.
COc1cc(/C=C2/C(=O)N=C(N)N2C)cc(OC)c1OC	16µM	?	-
Nc1c(C(=O)c2ccccc2)sc2c1c(=O)[nH]c(=O)n2-c1ccccc1	?	?	-
Cn1cc(/C=C2/SC(=O)N(c3ccccc3)C2=O)c2ccccc21	-	-	-
Cn1c[n+](C)cc1-c1ccc(/C(N)=N/O)cc1	-	?	.
CN1CCN(C(=O)c2ccc3c(c2)NC(=O)C(C)(C)O3)CC1	8.91µM	-	?
COCCOC(=O)c1ccccc1C(=O)OCCOC	-	-	.
CCN(CC)S(=O)(=O)c1ccc(/C=C/C(=O)Nc2ccc(F)cc2F)cc1	.	20µM	-
SMILES	HPGD inh	ALDH1A1 inh	IMPase inh
C=C(C)C(=O)NNc1ccccc1	.	22µM	.
O=C(Nc1cccc(NC(=O)C2CCCO2)c1)c1ccco1 (stereo not given)	.	-	.
Cc1ccc(S(=O)(=O)N(CC(=O)N2CCN(c3ccccc3F)CC2)C2CCCCC2)cc1	-	?	-
O=C1c2oc3ccccc3c(=O)c2C(c2ccccc2F)N1Cc1ccc2c(c1)OCO2 (stereo not given)	.	.	-
CN(C)c1ccc(/C=C2/C(=O)N(c3ccc([N+](=O)[O-])cc3)N=C2N2CCOCC2)cc1	-	1.3µM	-
CCOC(=O)C1CCCN(C(=O)Cc2ccc(C)cc2)C1 (stereo not given)	-	-	-
C/C=C\C[C@H](C)[C@H](O)[C@H]1C(=O)N[C@@H](CC)C(=O)N(C)CC(=O)N(C)[C@@H](CC(C)C)C(=O)N[C@@H](C(C)C)C(=O)N(C)[C@@H](CC(C)C)C(=O)N[C@@H](C)C(=O)N[C@@H](C)C(=O)N(C)[C@@H](CC(C)C)C(=O)N(C)[C@@H](CC(C)C)C(=O)N(C)[C@@H](C(C)C)C(=O)N1C	-	-	-
COCCn1c(=O)c(-c2cccc(C#N)c2)nc2cnc(N(C)C)nc21	.	-	.
COc1ccc(C(=O)O/N=C2\CCS(=O)(=O)c3sccc32)cc1	.	-	.
Cc1ccc(-c2noc(CN3C(C)CCCC3C)n2)cc1 (stereo not given)	-	?	-
CSCCC(N)C(=O)NC(CC(C)C)C(=O)NC(Cc1ccccc1)C(=O)O (stereo not given)	-	-	.
COc1ccc(-c2nc3cnc(OC)nc3n(CCC#N)c2=O)cc1	.	-	.
COC(=O)c1ccc(/C=N/OCC(=O)NC2CCCCCCC2)cc1	28µM	-	-
O=c1[nH]c2ccccc2nc1-c1cccs1	.	-	-
C=CCOC(=O)C1=C(C)NC(SCC(=O)N(CC)CC)=C(C#N)C1c1ccccc1 (stereo not given)	?	?	-
CC(C)(Oc1ccc(Cl)cc1)C(=O)OCn1nnc2ccccc2c1=O	?	5.01µM	-
Cc1ccc2[nH]c(=O)c(CN(CCO)Cc3nnnn3CCc3ccccc3)cc2c1	-	?	-
O=C(Cn1nnc(-c2cccs2)n1)N1CCOCC1	.	-	.
CCOC(=O)c1cc[nH]c1C	.	-	.
COC(=O)c1ccccc1NC(=O)CSc1nc(O)cc(=O)n1C1CCCC1	.	-	-
Cc1ccc(S(=O)(=O)N(C)Cc2ccc(C(=O)N/N=C3\CCCC(=O)C3)cc2)cc1	-	?	.
CCCOc1ccc(C(=O)Nc2ccc3nn(-c4ccc(OC)c(Cl)c4)nc3c2)cc1	.	.	-
COc1cc(OC)cc(-c2n[nH]c(=S)n2-c2ccc3c(c2)OCCO3)c1	.	-	.
Cc1ccc(NC(=O)c2cc(N3C(=O)C=CC3=O)ccc2Cl)cc1C	3.16µM	2.24µM	-
Cn1nnnc1SCCNCc1ccccc1OCc1ccc(Cl)cc1	-	-	.
SMILES	HPGD inh	ALDH1A1 inh	IMPase inh
O=C(CSc1nnnn1Cc1ccccc1)NCC(=O)c1ccccc1	-	8.9µM	-
O=C(O)c1ccccc1N/N=C/c1c(Sc2nnnn2-c2ccccc2)nc2ccccn2c1=O	.	2µM	.
COc1ccccc1N1C(=N)S/C(=C\c2ccc(-c3ccccc3C(=O)O)o2)C1=O	25µM	?	.
COc1cc(NC(C)CCCN)c2ncccc2c1Oc1ccccc1 (stereo not given)	-	-	.
O=C(OCC(=O)N1CCN(C(=O)c2ccco2)CC1)c1ccccc1O	-	-	-
O=C(/C=C/c1c(Cl)nc2ccccn12)N1CCN(c2ccccc2F)CC1	.	-	.
COc1ccc(CN/C(C)=C(/C#N)C(N)=O)cc1OC	-	-	-
O=C(O)c1cn(Cc2ccccc2Cl)c2ccc(S(=O)(=O)N3CCOCC3)cc2c1=O	.	-	.
CCOC(=O)C1=C(N)OC2=C(C(=O)CC(C)(C)C2)C1c1ccoc1 (stereo not given)	-	25µM	-
CCN(CC)c1ccc(NC(=O)C2CC3CCC2C3)cc1 (stereo not given)	18µM	13µM	-
Cc1ccc(S(=O)(=O)NC2=NCN(CCOC(=O)c3ccc([N+](=O)[O-])cc3)CN2)cc1	-	-	-
NC(=O)C1CCN(C(=O)CSc2nc3ccccc3s2)CC1	-	?	-
CCOC(=O)CSC1=C(C#N)C(c2sccc2C)C(C(C)=O)=C(C)N1 (stereo not given)	-	22µM	-
O=C(CN1CCN(CC(=O)Nc2ccccc2Cl)CC1)Nc1ccc2c(c1)OCCO2	-	7.9µM	-
C=CCn1c(C)c(C(C)=O)c(N2CCCC2)nc1=S	-	-	-
Fc1ccc(Nc2nc3ccccc3c3nncn23)c(Cl)c1	.	.	-
CC1Cc2nc(SCC(=O)N3CCCc4ccccc43)n(C)c(=O)c2S1 (stereo not given)	-	?	-
Cc1ccc(Cn2c(O)c(N=NC(=S)Nc3ccccc3F)c3ccccc32)cc1	.	11µM	.
O=C(O)c1ncn(Cc2ccc(Br)cc2)c1C(=O)O	.	-	.
CCOC(=O)C1=C(C)N=c2s/c(=C\c3ccc(OCC(=O)O)cc3)c(=O)n2C1c1ccc(OC(C)C)cc1 (stereo not given)	4.47µM	-	.
